Data taken from PubChem BioAssay (NCI).
This is part of a sample that, as a whole, favours compounds with a hit. Of some 83,000 tested, about 20% had one in any assay.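 Single-concentration screen, 48 h exposure, 96-well plates. Endpoint: percent growth. Below 10 = active.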 Active and inactive are the calls of the source.

Key:
Test in all cases: NCI-60 one-dose screen, 48 h (100 = growth as untreated, 0 = no growth, -100 = all killed)
Details in all cases: 10 µM unless noted
[1] = system: SK-MEL-2 melanoma
[2] = system: EKVX NSCLC
[3] = system: SN12C renal
[4] = system: UO-31 renal
[5] = system: TK-10 renal
[6] = system: ACHN renal
[7] = system: CAKI-1 renal
[8] = system: A498 renal
[9] = system: CCRF-CEM leukemia
[10] = system: MOLT-4 leukemia
[11] = system: RPMI-8226 leukemia
[12] = system: OVCAR-8 ovarian
[13] = system: OVCAR-5 ovarian
[14] = system: OVCAR-4 ovarian
[15] = system: SK-OV-3 ovarian
[16] = system: IGROV1 ovarian
[17] = system: OVCAR-3 ovarian
[18] = system: HS 578T breast
[19] = system: NCI/ADR-RES ovarian

Measured: growth

S=C(c1cccs1)N1CCN(c2cccc(Cl)c2)CC1
inactive: [1] 99% | [2] 115% | [3] 101% | [4] 88.8% | [5] 101% | [6] 100% | [7] 92.4% | [8] 96.7% | [9] 87.9% | [10] 92.5% | [11] 86.3% | [12] 104% | [13] 97.2% | [14] 101% | [15] 107% | [16] 89.9% | [17] 106% | [18] 120% | [19] 104%

Cc1ncc(C(=O)Nc2ccc(CN3CCN(C)CC3)c(C(F)(F)F)c2)cc1C#Cc1ccc(N)nc1
active: [1] -55% | [2] 9.23% | [3] 2.89% | [4] -27% | [5] -28.2% | [6] -20% | [7] -71.1% | [8] -64.1% | [11] 1.1% | [16] -25% | [18] -20% | [19] 9.79%
inactive: [9] 18.6% | [10] 25.9% | [12] 19.8% | [13] 10.4% | [14] 12% | [15] 16.7% | [17] 18.6%

O=C(/C=C/c1sc(Cl)nc1Cl)c1ccc(F)cc1
inactive: [1] 95.5% | [2] 88.8% | [3] 45.1% | [4] 85.4% | [5] 103% | [6] 22.4% | [7] 88.2% | [8] 91.9% | [9] 37.5% | [10] 48.5% | [12] 83.7% | [13] 104% | [14] 102% | [15] 99.4% | [16] 94.8% | [18] 86.8% | [19] 98.5%
active: [11] 0.843% | [17] 9.39%

COc1ccc(-c2[nH]ncc2-c2cc3c(c(OC)c2)OCC(=O)N3)cc1
inactive: [2] 38.7% | [3] 35.8% | [4] 36.4% | [6] 36.7% | [7] 26% | [9] 23.2% | [10] 31.9% | [11] 29.3% | [12] 23.5% | [13] 36.7% | [14] 54.4% | [15] 19.8% | [16] 38.2% | [19] 29.7%
active: [1] 9.07% | [5] 1.85% | [8] -21% | [17] -4.58% | [18] -2.19%

COc1cccc2nc3n(c12)C(c1c(F)cccc1F)SC3 (stereo not given)
inactive: [1] 86.2% | [2] 101% | [3] 100% | [4] 77.6% | [5] 115% | [6] 92.7% | [7] 106% | [8] 103% | [9] 89.5% | [10] 87% | [11] 70.4% | [12] 103% | [13] 80.8% | [14] 97.4% | [15] 101% | [17] 132% | [18] 92.7% | [19] 95.7%
active: [16] 7.38%

Fc1cc2c(cc1Cl)N(c1ncnc3ccc(-c4cnc5cnccn45)cc13)CC2
inactive: [1] 102% | [2] 63.4% | [3] 79.3% | [4] 42.1% | [5] 96.9% | [6] 60.4% | [7] 62.8% | [8] 45.6% | [9] 108% | [10] 98.9% | [11] 95.2% | [12] 91.4% | [13] 74.4% | [14] 94.8% | [15] 94.2% | [16] 48.2% | [17] 87.4% | [18] 93.4% | [19] 86.8%

COc1cc(CCCO)c(OC)c(OC)c1OC
inactive: [1] 118% | [2] 105% | [3] 99.6% | [4] 90.4% | [5] 109% | [6] 106% | [7] 92.3% | [8] 83.6% | [9] 108% | [10] 110% | [11] 112% | [12] 107% | [13] 103% | [14] 102% | [15] 107% | [16] 109% | [17] 111% | [18] 102% | [19] 104%

CCc1ccccc1-n1c(N)c(C#N)c(-c2ccc(Cl)cc2)c(C#N)c1=O
inactive: [1] 117% | [2] 97.7% | [3] 106% | [4] 76.9% | [5] 157% | [6] 107% | [7] 103% | [8] 127% | [10] 105% | [11] 84.2% | [12] 111% | [13] 108% | [14] 93.3% | [15] 108% | [16] 87% | [17] 107% | [18] 92.2% | [19] 102%
active: [9] -18.3%

COc1ccc(C2CC(c3ccc(Nc4ccnc5cc(Cl)ccc45)cc3)=NN2C=O)cc1 (stereo not given)
inactive: [1] 92.5% | [2] 68.2% | [3] 64.4% | [4] 43.2% | [5] 91.2% | [6] 48.5% | [7] 59.2% | [8] 101% | [9] 14% | [10] 25.8% | [11] 30.9% | [12] 73.3% | [13] 102% | [14] 62.3% | [15] 96.9% | [16] 67.5% | [17] 52.7% | [18] 68.8% | [19] 51.7%

CNC(=O)c1[nH]cc(-c2ccccc2)c1-c1cc(OC)c2c(c1OC)OCO2
inactive: [1] 102% | [2] 98% | [3] 91.1% | [4] 83.8% | [5] 106% | [6] 95.8% | [7] 76.5% | [8] 95.4% | [9] 108% | [10] 101% | [11] 105% | [12] 100% | [13] 101% | [14] 106% | [15] 108% | [16] 103% | [17] 94.9% | [18] 102% | [19] 101%
